Measured values reported in PubChem BioAssay (NCI).
Compounds without any hit were thinned out: in the full panel of roughly 79,000, 15% have a hit. No stated cut-off is given here; in the data, active means growth inhibition above about 70%; inactive means the rest. Where a SMILES comes first, the peptide text is derived from it. The star is where a group is joined. Cbz = O=C(OCc1ccccc1)*

Assays:
[1] = NCI Yeast Anticancer Drug Screen. Data for the rad50 strain (AID 155);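 further: 0% = growth of vehicle-only cultures of the same strain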; settings: S. cerevisiae rad50 strain growth inhibition; at 50.0 µM; active compounds read high
How it was run: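 Cells are treated with compound, grown, and their growth is then scored against vehicle-only cultures of the same repair-deficient yeast strain.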

[2] = NCI Yeast Anticancer Drug Screen. Data for the mec2-1 strain (AID 157); settings: S. cerevisiae mec2-1 strain, at 50.0 µM, active compounds read high
How it was run: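 Cells of the genetically defined mec2-1 yeast strain are incubated with test compound. Inhibition of growth is calculated against vehicle-treated controls.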

[3] = NCI Yeast Anticancer Drug Screen. Data for the sgs1 mgt1 strain (AID 161);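 further: 0% = growth of cultures given vehicle only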; settings: S. cerevisiae sgs1 mgt1 strain, at 50.0 µM, active compounds read high
How it was run: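 Test agents were incubated with a DNA-repair-mutant yeast strain. Growth was then read and compared against vehicle-treated controls.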

[4] = NCI Yeast Anticancer Drug Screen. Data for the cln2 rad14 strain (AID 165);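 further: 0% = growth equal to vehicle treated cultures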; settings: S. cerevisiae cln2 rad14 strain, at 50.0 µM, active compounds read high
How it was run: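 The screen exposed genetically defined yeast (cln2 rad14) to test compounds and scored growth inhibition relative to vehicle-treated controls.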

[5] = NCI Yeast Anticancer Drug Screen. Data for the bub3 strain (AID 167); settings: S. cerevisiae bub3 mutant strain, at 50.0 µM, active compounds read high
How it was run: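 Part of a panel of yeast mutants defective in DNA damage repair or cell cycle regulation. Each strain is grown with compound, and inhibition is calculated relative to solvent-treated cultures.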

[6] = NCI Yeast Anticancer Drug Screen. Data for the mlh1 rad18 strain (AID 175); settings: S. cerevisiae mlh1 rad18 strain growth inhibition; at 50.0 µM; active compounds read high
How it was run: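 Compound-treated yeast growth, normalised to vehicle controls. Strain bears defined DNA repair mutations.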

Measured: growth inhibition

O=C(Nc1ccccc1Cl)Nc1ccccc1Br
inactive: [1] 16.8% | [2] 11.7% | [3] 14.7% | [4] 12.2% | [5] 6.8% | [6] -17.3%

O=[N+]([O-])c1ccc2nc(-c3ccccn3)c(-c3ccccn3)nc2c1
inactive: [1] 43.9% | [2] 18.4% | [3] 42.6% | [4] 18.1% | [5] 47.5% | [6] 41%

O=[N+]([O-])c1cc(/C=N\NS(=O)(=O)c2ccc(Cl)cc2)c(O)c([N+](=O)[O-])c1
inactive: [1] 26.9% | [2] 7.2% | [3] 3.9% | [4] -1.35% | [5] 8.75% | [6] 8.6%

Cc1cc2nc(CC(=O)c3cccnc3)c(=O)[nH]c2cc1C
inactive: [1] 0.9% | [2] 3.05% | [3] 12.4% | [4] 18.3% | [5] -8.05% | [6] 15.8%

O=c1[nH]c2cc(Cl)ccc2nc1/C=C(\O)c1cccc(O)c1
inactive: [1] -3.45% | [2] -5.05% | [3] -8.45% | [4] -4.35% | [5] -4.45% | [6] 10.2%

CCOC(=O)c1ccc(NC=O)cc1
inactive: [1] 4.1% | [2] 7.35% | [3] -8.75% | [4] -12.5% | [5] 1.95% | [6] -24.1%

CCc1cccc(CC)c1N=C(NC(=O)c1ccc(Br)cc1)SC
inactive: [1] -17.6% | [2] -16.5% | [3] -4.7% | [4] -6.75% | [5] -17.1% | [6] -5.65%

COC(=O)c1c(O)c(C#N)c2[nH]c3ccccc3n2c1=O
inactive: [1] -22.6% | [2] -16.6% | [3] -10.6% | [4] 7.85% | [5] -4.4% | [6] -18.4%

Cc1cc2c(cc1C)NC(=O)CC(c1ccccc1)=N2
inactive: [1] 18% | [2] -7.8% | [3] 4.15% | [4] 3.3% | [5] 28.9% | [6] 10.8%

c1ccc(Cc2[nH]nc(-c3n[nH]c(Cc4ccccc4)c3-c3ccccc3)c2-c2ccccc2)cc1
inactive: [1] -28.8% | [2] 18.1% | [3] -9.65% | [4] -8.35% | [5] -20.6% | [6] 8.4%

O=C1/C(=C/c2ccc(Cl)c(Cl)c2)CCC/C1=C\c1ccc(Cl)c(Cl)c1
inactive: [1] 30.4% | [2] -5.85% | [3] 2.7% | [4] 2.95% | [5] -3.7% | [6] 1.2%

COc1ccc(-c2onc(-c3ccc([N+](=O)[O-])cc3)c2C2=NCCCN2)cc1
inactive: [1] 0.45% | [2] -6.65% | [3] -10.3% | [4] 12.7% | [5] -1.95% | [6] -20.3%

Cc1ccc(NC(=O)C(=O)CC(=O)c2c(C)n([O-])c3ccccc3[n+]2=O)cc1
inactive: [1] 5.65% | [2] 6.95% | [3] -6.5% | [4] 16.4% | [5] -1.55% | [6] 17.4%

C=C(CN(C)C)C1(c2ccccc2)CC2(CCCC2)C(=O)O1 (stereo not given)
inactive: [1] 24.2% | [2] 12% | [3] 13.3% | [4] -4.75% | [5] 11.9% | [6] 25.5%

CCOc1c[n+](C)c(/C=C/c2ccccc2)s1
inactive: [1] 3.15% | [2] -11.6% | [3] -3.25% | [4] -9.3% | [5] -0.45% | [6] -20.9%

CSCCC(NC(=O)C(Cc1ccccc1)NC(=O)OCc1ccccc1)C(=O)O (stereo not drawn) (Cbz-Phe-Met-OH; configuration not given here)
inactive: [1] 5.1% | [2] -13.2% | [3] -1% | [4] -40.4% | [5] -4.95% | [6] 4.85%

COc1ccc(C(c2c(O)c3ccccc3oc2=O)N2CCCC2)c(OC)c1 (stereo not given)
inactive: [1] 7.7% | [2] -5.7% | [3] -3.25% | [4] -25.1% | [5] -1.15% | [6] -3.3%

NC(=O)NNC/C(Cl)=C(\Cl)C(=O)O
inactive: [1] -1.65% | [2] -19.4% | [3] 8.7% | [4] 16.9% | [5] 5.5% | [6] 2.85%

Cc1c(Cl)cccc1NC(=O)Nc1ccccc1
inactive: [1] -1.35% | [2] 3.3% | [3] -6.25% | [4] -8.1% | [5] 4.1% | [6] 7.65%

CC1CCC(C(C)C)/C(=N\O)C1 (stereo not given)
inactive: [1] 4.8% | [2] -19.4% | [3] -11.9% | [4] -7.7% | [5] -6.4% | [6] 2.05%
